Bioassay records as filed in PubChem.
An excerpt weighted towards active compounds, which were near 2.2% of everything screened.
Granule exo inh – blocks lytic granule exocytosis; TALL-104 LAMP-1 surface exposure, flow cytometry; cells stimulated with thapsigargin and PMA; inhibition, % at 10 µM; actives 0.66% (n = 360,000);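 active means inhibition above about 55%, limit read from the data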
JMJD2C inh – blocks human GASC-1 demethylase activity | Q9H3R0 | GST-JMJD2C(1-420) H3K9me3 demethylation, DELFIA europium | inhibition, % at 2.35 µM | actives 0.069% (n = 330,000);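 active means more than half of a compound's replicate wells show inhibition beyond 50%, single wells judged on their own value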;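 further: signal counts dimethyl H3K9 product captured on neutravidin plate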
Target sequence (Q9H3R0 1-420 limits assumed): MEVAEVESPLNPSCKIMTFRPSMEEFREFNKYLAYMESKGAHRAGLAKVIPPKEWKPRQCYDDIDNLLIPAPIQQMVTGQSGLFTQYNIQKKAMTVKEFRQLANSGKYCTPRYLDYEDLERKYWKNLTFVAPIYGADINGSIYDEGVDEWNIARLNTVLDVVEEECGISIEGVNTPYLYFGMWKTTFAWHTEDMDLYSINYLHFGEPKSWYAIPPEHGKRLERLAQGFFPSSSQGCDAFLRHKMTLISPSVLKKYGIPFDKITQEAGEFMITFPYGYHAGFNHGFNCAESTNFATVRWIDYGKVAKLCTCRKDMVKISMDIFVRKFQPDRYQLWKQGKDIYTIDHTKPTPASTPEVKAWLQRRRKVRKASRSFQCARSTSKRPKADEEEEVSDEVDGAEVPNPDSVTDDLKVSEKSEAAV
HTR2A ag – mouse HTR2A agonism via beta-arrestin recruitment; activation, % at 7.6 µM; AID 624169; CHO-K1 mHTR2A beta-arrestin complementation, luminescence; percent of 30 µM serotonin response; actives 0.66% (n = 360,000); P35363;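 active means activation above a run cutoff, the mean activation of all tested compounds plus 3 SD, cut at about 14% in these data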
VLA-4 inh – inhibition in a human VLA-4 binding assay. VLA-4 expressing cells, ligand binding flow cytometry. inhibition, % (about 7 µM as worked out from the volumes in the protocol). actives 0.2% (n = 330,000); in the data active means inhibition above about 50%
MEX-5 binding – C. elegans MEX-5 TCR-2 RNA binding activity. Q9XUB2. activity score (negative = inhibition of binding), % at 10 µM. actives 0.38% (n = 300,000). MEX-5/FITC-TCR2 RNA binding, fluorescence polarization; hits give low values. AID 1832;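 active means inhibition past about -25% in most replicates, and total fluorescence under double the plate's negative control median, limit read from the data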
V-ATPase pHluor – regulators of yeast V-ATPase proton transport. S. cerevisiae, pHLuorin cytosolic pH fluorescence. response, % at 10 µM. actives 0.37% (n = 350,000). AID 504577; in the data active means response mostly above about 7.3%, no sharp cut-off; inactive means mostly below about 5.4%; further: actives read high
V-ATPase pH SP – yeast V-ATPase proton transport regulation; AID 602197; shares compounds with V-ATPase pHluor; actives 2% (n = 980); S. cerevisiae pHLuorin cytosolic pH; response, % at 10 µM; in the data active means response above about 24%
OPRM1 ag – OPRM1 agonism in mouse HTR2A counterscreen. shares compounds with HTR2A ag. U2OS OPRM1 beta-arrestin PathHunter, luminescence; DMSO 0%, DAMGO 9.3 µM 100%. activation, % at 9.3 µM. actives 5.3% (n = 2,300). AID 624380;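 active means mean activation above the mean of DMSO-only wells plus 3 SD, cut at about 0.5% in these data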
m5-HT2A ag conf – mouse HTR2A agonism confirmed; shares compounds with HTR2A ag; CHO-K1 PathHunter beta-arrestin recruitment, luminescence; DMSO 0%, 30 µM serotonin 100%; activation, % at 7.6 µM; actives 19% (n = 2,300); AID 624381;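 active means mean activation across triplicates above the hit threshold derived in the original primary screen, cut at about 15% in these data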
Exocytosis CP01 – lytic granule exocytosis inhibition; shares compounds with Granule exo inh; TALL-104 cells, LAMP-1 externalization, flow cytometry; stimulated with PMA plus thapsigargin; inhibition, % at 10 µM; actives 11% (n = 1,500); AID 651954; in the data active means inhibition above about 60%
Each line names hits and unclear results; the compound was inactive in the other large screens (follow-up assays come after a bar, where shown).

COc1ccc(N(CC(=O)N2CCN(c3ccc(Cl)cc3)CC2)S(=O)(=O)c2c(C)n[nH]c2C)cc1	V-ATPase pHluor 7.4 | V-ATPase pH SP inactive
CCOC(=O)Nc1ccc2c(c1)N(C(=O)CCN(CC)CC)c1ccccc1CC2	V-ATPase pHluor 7.8 | V-ATPase pH SP inactive
Cc1cc(=O)c(C(=O)O)nn1-c1ccc(Cl)cc1	Granule exo inh inconclusive | V-ATPase pH SP inactive
O=C(NCCN1C(=O)S/C(=C\c2ccc(Cl)cc2)C1=O)c1ccc(F)c(S(=O)(=O)N2CCOCC2)c1	V-ATPase pHluor 9.5 | V-ATPase pH SP inactive
CCN(CC)CCC(=O)N1c2ccccc2CCc2ccc(NC(=O)OC)cc21	none
Cn1nnc(NC(=O)c2cccc([N+](=O)[O-])c2)n1	none
CCOC(=O)CCC(=O)NCc1ccc2[nH]c(C)cc2c1	none
NS(=O)(=O)c1ccc(CCNS(=O)(=O)c2ccc3c(c2)NC(=O)CO3)cc1	V-ATPase pHluor 9.4 | V-ATPase pH SP inactive
CCOC(=O)Cn1c(=O)c(-c2cc(Br)ccc2N)nc2ccccc21	MEX-5 binding -38, V-ATPase pHluor 31 | V-ATPase pH SP inactive
CCOc1cc(CNC2CCCC2)cc(Cl)c1OCc1ccc(F)cc1	none
O=C(NCC1CC1)C1(C(F)(F)F)CC(CCc2ccccc2)CCCO1 (stereo not given)	V-ATPase pHluor 10.0 | V-ATPase pH SP inactive
CNc1ccc(-c2ccccc2OC)cn1	none (no result: JMJD2C inh, VLA-4 inh, MEX-5 binding, V-ATPase pHluor)
CC(=O)c1ccc(NC(=O)CN2CCC(NC(=O)c3ccccc3C)CC2)cc1	HTR2A ag 23, V-ATPase pHluor 8.2 (no result: JMJD2C inh, VLA-4 inh, MEX-5 binding) | V-ATPase pH SP inactive | OPRM1 ag inactive | m5-HT2A ag conf inactive
Cc1cc(F)ccc1NC(=O)c1cc(S(=O)(=O)N2CCc3ccccc32)cn1C	none
NS(=O)(=O)c1ccc(NC(=O)Nc2ccc3c(c2)OCO3)cc1	none
N#C/C(=C\N1CCN(Cc2ccc3c(c2)OCO3)CC1)c1nc2ccccc2s1	MEX-5 binding inconclusive
Cc1onc(-c2ccccc2)c1C(=O)Nc1ccc(N2CCOCC2)cc1	none
O=C(O)c1ccccc1OCCN1CCCC1=O	none
O=C1C2CCc3ccccc3C2N1c1ccccc1 (stereo not given)	HTR2A ag 18 (no result: MEX-5 binding) | OPRM1 ag inactive | m5-HT2A ag conf inactive
O=C(COc1ccccc1F)NNC(=O)Cc1ccc(S(=O)(=O)N2CCOCC2)s1	none
CCC(C)N(C(=O)CSc1nnc(C)n1C)C1CCS(=O)(=O)C1 (stereo not given)	none
CC(=O)c1nnn(-c2cccc(C#N)c2)c1C	V-ATPase pHluor 13 | V-ATPase pH SP inactive
Cc1onc(-c2ccccc2)c1C(=O)OCC(=O)NCc1ccc(F)cc1	none
CN1CCN(C(=O)C2CCC(CNS(=O)(=O)c3cccc4cccnc34)CC2)CC1 (stereo not given)	none
COC(=O)C12OCC34C(CC5C(C)=C(O)C(=O)CC5(C)C3C(O)C1O)OC(=O)C(OC(=O)C=C(C)C)C24 (stereo not given)	none (no result: JMJD2C inh, VLA-4 inh, MEX-5 binding)
Cc1cc(C)cc(Cn2cc(CN3CC(N4CCN(Cc5ccccc5F)CC4)CS3(=O)=O)nn2)c1 (stereo not given)	HTR2A ag 14.9 (no result: JMJD2C inh, VLA-4 inh, MEX-5 binding, V-ATPase pHluor) | OPRM1 ag inactive | m5-HT2A ag conf inactive
C=C(C)c1cccc(C(C)(C)NC(=O)Nc2nncs2)c1	none
CSCCC(NC(=O)c1ccccc1)C(=O)N1CC=C(c2ccccc2)CC1 (stereo not given)	V-ATPase pHluor 9.3 | V-ATPase pH SP inactive
O=C(c1ccc2c(=O)n3c(nc2c1)CCC3)N1CCN(S(=O)(=O)c2cccc(F)c2)CC1	none
C/C(CC(=O)Nc1ccccn1)=N\NC(=O)c1cnccn1	V-ATPase pHluor 16 | V-ATPase pH SP inactive
O=C(NCC(c1ccco1)N1CCCC1)c1sc2cc(F)ccc2c1Cl (stereo not given)	V-ATPase pHluor 8.6 (no result: MEX-5 binding) | V-ATPase pH SP inactive
COc1ccc(CC(=O)OC(C)C(=O)c2ccc(C)cc2)cc1 (stereo not given)	V-ATPase pHluor 8.3 | V-ATPase pH SP inactive
COc1ccc(-c2cc(C(=O)NCCCN3CCCC3=O)c3ccccc3n2)cc1	V-ATPase pHluor 12 | V-ATPase pH SP inactive
COc1cccc(CNC(=O)c2cc(S(=O)(=O)N3CCOCC3)ccc2N2CCCC2)c1	none (no result: MEX-5 binding)
COc1ccc(C2SCC(=O)N2CCc2ccc(OC)c(OC)c2)cc1 (stereo not given)	none
O=C(CCC1CCN(C(=O)CC2=CCCCC2)CC1)NCc1ccc(F)cc1	V-ATPase pHluor 7.1 (no result: JMJD2C inh, VLA-4 inh, MEX-5 binding) | V-ATPase pH SP inactive
Cc1ccc(C2(c3ccccc3)NC(=O)N(CC(=O)NCc3ccco3)C2=O)cc1C (stereo not given)	none (no result: MEX-5 binding)
COc1cccc(C(C(=O)NCc2ccccc2)N2CCN(CCN3CCOCC3)CC2)c1OC (stereo not given)	none (no result: JMJD2C inh, VLA-4 inh, MEX-5 binding, V-ATPase pHluor)
CCOc1ccc(S(=O)(=O)NCCC(=O)N2CC=C(c3ccccc3)CC2)cc1	none (no result: MEX-5 binding)
O=C(Nc1ccc2c(c1)OCCO2)C1c2ccccc2OCC(=O)N1C1CC1 (stereo not given)	none (no result: JMJD2C inh, VLA-4 inh, MEX-5 binding, V-ATPase pHluor)
COc1ccc(S(=O)(=O)NCC(c2ccc3c(c2)OCO3)N2CCN(c3ccccc3)CC2)cc1 (stereo not given)	HTR2A ag 18.4 | OPRM1 ag inactive | m5-HT2A ag conf 65.9
Cc1noc(C)c1NC(=O)N(C)C[C@H]1Oc2ccc(NS(=O)(=O)c3c(C)noc3C)cc2C(=O)N([C@H](C)CO)C[C@@H]1C	none (no result: MEX-5 binding)
Cc1ccc2oc(C(=O)N(C)Cc3ccc(C)o3)c(C)c2c1	Granule exo inh 81, V-ATPase pHluor 12 | V-ATPase pH SP 69 | Exocytosis CP01 inactive
Nc1cc(C(F)(F)F)ccc1NCCc1ccccn1	none
COc1ccc(-n2ccn(CC(=O)Nc3ccc(OC)cc3OC)c(=O)c2=O)cc1	V-ATPase pHluor 9.4 | V-ATPase pH SP inactive
CCC/C(O)=C1\C(=O)CCCC1=NCCc1ccc(OCC)c(OCC)c1	HTR2A ag 14.5 | OPRM1 ag inactive | m5-HT2A ag conf inactive
